Tested on: Vero E6 infected with SARS-CoV-2
Test: inhibition of SARS-CoV-2 cytopathic effect; higher = more antiviral protection, active = above 15
Conditions: 48 h

Measured: inhibition of SARS-CoV-2 cytopathic effect

C[C@@H]1C[C@@H]([C@H](O)CC2CC(=O)NC(=O)C2)C(=O)[C@@H](C)C1 [cycloheximide]
inactive: 1 nM 2.12% | 8.33 nM 2.86% | 100 nM 6.34%
active: 833.33 nM 27.6% | 10000 nM 17.4%

O=C(N[C@H](Cc1ccccc1)C(=O)O)c1sc2cc(F)ccc2c1Cl
inactive: 1 nM 2.8% | 8.33 nM 1.61% | 100 nM 0.39% | 833.33 nM 1.13% | 10000 nM 3.31%

CNC(=O)c1cnn(-c2nc(N)c3ncn([C@@H]4O[C@H](CO)[C@@H](O)[C@H]4O)c3n2)c1 [regadenoson]
inactive: 1 nM 1.53% | 8.33 nM 0.87% | 100 nM 3.4% | 833.33 nM -1.38% | 10000 nM -0.12%

COc1ccc2c(Oc3ccc(NC(=O)c4c(C)n(CC(C)(C)O)n(-c5ccccc5)c4=O)nc3)ccnc2c1
inactive: 1 nM 2.46% | 8.33 nM 1.91% | 100 nM -0.28% | 833.33 nM -1.35% | 10000 nM -0.65%

CCS(=O)(=O)N1CCC[C@@H]2CN3CCc4cc(OC)ccc4[C@@H]3C[C@@H]21
inactive: 1 nM -0.74% | 8.33 nM 1.49% | 100 nM 0.02% | 833.33 nM 5.17% | 10000 nM -0.18%

CC1(C)CC(Oc2ccc(-c3ccc(-c4cn[nH]c4)cc3O)nn2)CC(C)(C)N1
inactive: 1 nM 1.13% | 8.33 nM 0.25% | 100 nM 2.2% | 833.33 nM -9.03% | 10000 nM -14.9%

O=C(O)COCCN1CCN(C(c2ccccc2)c2ccc(Cl)cc2)CC1 (stereo not given) [cetirizine]
inactive: 1 nM -1.03% | 8.33 nM 1.14% | 100 nM -0.08% | 833.33 nM 0.99% | 10000 nM -2.71%

Cc1cccc(C)c1NC(=O)C1CCCCN1C (stereo not given) [mepivacaine]
inactive: 1 nM -3.62% | 8.33 nM -1.78% | 100 nM -2.27% | 833.33 nM -0.18% | 10000 nM 0.81%

COc1cc(N2CCC(N3CCN(C)CC3)CC2)ccc1Nc1ncnc(Nc2ccccc2S(=O)(=O)C(C)C)n1
inactive: 1 nM 1.25% | 8.33 nM -0.68% | 100 nM 1.16% | 833.33 nM 2.18% | 10000 nM -7.16%

O=C(O)CCCCCCNC1c2ccccc2CCc2ccccc21 [amineptine]
inactive: 1 nM -0.8% | 8.33 nM -0.3% | 100 nM -1.15% | 833.33 nM -1.42% | 10000 nM -0.04%

COc1ccc(C(=O)N2CCCC2=O)cc1 [aniracetam]
inactive: 1 nM 0.63% | 8.33 nM 0.43% | 100 nM 0.75% | 833.33 nM 0.1% | 10000 nM 0.6%

CCOc1ccc(C[C@H]2NC(=O)CCSSC[C@@H](C(=O)N3CCC[C@H]3C(=O)N[C@@H](CCCN)C(=O)NCC(N)=O)NC(=O)[C@H](CC(N)=O)NC(=O)[C@H]([C@@H](C)O)NC(=O)[C@H]([C@@H](C)CC)NC2=O)cc1 [atosiban]
inactive: 1 nM 1.81% | 8.33 nM -1.47% | 100 nM -2.35% | 833.33 nM -0.16% | 10000 nM 0.37%

CCc1oc2ccccc2c1C(=O)c1cc(Br)c(O)c(Br)c1 [benzbromarone]
inactive: 1 nM -1.45% | 8.33 nM 0.69% | 100 nM -2.5% | 833.33 nM -0.89% | 10000 nM 0.48%

CNc1cc2[nH]c(=O)n(-c3ccc(NC(=O)NS(=O)(=O)c4ccc(Cl)s4)cc3)c(=O)c2cc1F [elinogrel]
inactive: 1 nM 3.26% | 8.33 nM 1.24% | 100 nM -3.68% | 833.33 nM 3.74% | 10000 nM -1.62%

Cc1nc(-c2cn3c(n2)-c2ccc(-c4cnn(C(C)(C)C(N)=O)c4)cc2OCC3)n(C(C)C)n1 [taselisib]
inactive: 1 nM 3.71% | 8.33 nM 1.62% | 100 nM -1.05% | 833.33 nM -1.92% | 10000 nM -8.91%

Cc1csc(NC(=O)CSc2ccc(-c3ccccc3)nn2)n1
inactive: 1 nM 6.45% | 8.33 nM -1.88% | 100 nM -1.71% | 833.33 nM -1.48% | 10000 nM 12.2%

CC(C)[C@H](N)C(=O)OCC(CO)OCn1cnc2c(=O)nc(N)[nH]c21 (mixture of isomers) [valganciclovir]
inactive: 1 nM 6.98% | 8.33 nM 8.27% | 100 nM 4.51% | 833.33 nM 8.72% | 10000 nM 1.96%

CCNC(=O)NS(=O)(=O)c1sc(CC(C)C)cc1-c1ccc(Cn2c(-c3ccccc3)nc(OC)c2C=O)cc1
inactive: 1 nM -1.39% | 8.33 nM -0.39% | 100 nM 2.26% | 833.33 nM 1.08% | 10000 nM 0.67%

O=C1CCC[C@@H]2[C@H]3CCC[N+]4([O-])CCC[C@@H](CN12)[C@@H]34 (stereo not given in full) [oxymatrine]
inactive: 1 nM 2.76% | 8.33 nM 1.55% | 100 nM 1.11% | 833.33 nM 0.79% | 10000 nM -1.71%

CC(C)(Sc1ccc(CCN(CCCCC2CCCCC2)C(=O)NC2CCCCC2)cc1)C(=O)O
inactive: 1 nM -11.4% | 8.33 nM -10% | 100 nM -5.76% | 833.33 nM -3.65% | 10000 nM -8.5%

CN1CCCN=C1COC(=O)C(O)(c1ccccc1)C1CCCCC1 (stereo not given) [oxyphencyclimine]
inactive: 1 nM 2.48% | 8.33 nM 0.59% | 100 nM 0.28% | 833.33 nM 2.86% | 10000 nM -1.14%

O=C1c2cccc(O)c2C(=O)c2c(O)cc(CO)cc21 [aloe-emodin]
inactive: 1 nM -3.13% | 8.33 nM -0.39% | 100 nM -0.52% | 833.33 nM -3% | 10000 nM -2.43%

CCN(CC)CCNC(=O)c1cc(S(C)(=O)=O)ccc1OC [tiapride]
inactive: 1 nM 1.6% | 8.33 nM -0.89% | 100 nM -0.61% | 833.33 nM 0.66% | 10000 nM 2.27%

CC(C)C(=O)Nc1ccc([N+](=O)[O-])c(C(F)(F)F)c1 [flutamide]
inactive: 1 nM -1.61% | 8.33 nM -1.6% | 100 nM -3.44% | 833.33 nM -2.92% | 10000 nM -5.12%

C=C[C@]1(C)C[C@@H](OC(=O)CSC(C)(C)CNC(=O)[C@H](N)C(C)C)[C@]2(C)[C@H](C)CC[C@]3(CCC(=O)[C@H]32)[C@@H](C)[C@@H]1O [valnemulin]
inactive: 1 nM -0.47% | 8.33 nM -0.46% | 100 nM -2.63% | 833.33 nM -4.5% | 10000 nM -4.72%

COc1ccc2cc(-c3nc(-c4ccc([S+](C)[O-])cc4)[nH]c3-c3ccncc3)ccc2c1 (stereo not given) [tie2-kinase-inhibitor]
inactive: 1 nM 5.39% | 8.33 nM 5.15% | 100 nM 0.64% | 833.33 nM 1.97% | 10000 nM 9.27%

Oc1cccc(-c2c3nc(c(-c4cccc(O)c4)c4ccc([nH]4)c(-c4cccc(O)c4)c4nc(c(-c5cccc(O)c5)c5ccc2[nH]5)CC4)C=C3)c1 [temoporfin]
inactive: 1 nM -0.78% | 8.33 nM 3.96% | 100 nM -0.62% | 833.33 nM -2.48% | 10000 nM -5.99%

CC(C)NC[C@@H](C(=O)N1CCN(c2ncnc3c2[C@H](C)C[C@H]3O)CC1)c1ccc(Cl)cc1
inactive: 1 nM -0.34% | 8.33 nM -0.39% | 100 nM -0.29% | 833.33 nM 2.69% | 10000 nM 1.98%

O=C(O)c1c2ccccc2cc2ccccc12 [9-anthracenecarboxylic-acid]
inactive: 1 nM -4.6% | 8.33 nM 2.11% | 100 nM 0.63% | 833.33 nM 1.03% | 10000 nM -2.02%

CC(C)NC[C@@H](O)COc1ccc(CC(N)=O)cc1 (racemic) [atenolol-(+/-)]
inactive: 1 nM -2.25% | 8.33 nM 0.225% | 100 nM 0.74% | 833.33 nM 0.24% | 10000 nM -0.8%

CCCCN(CCCC)C(=O)CN1C[C@H](c2ccc3c(c2)OCO3)[C@@H](C(=O)O)[C@@H]1c1ccc(OC)cc1 [atrasentan]
inactive: 1 nM 0.53% | 8.33 nM 1.72% | 100 nM 1.15% | 833.33 nM 2.37% | 10000 nM 1.46%

COc1cc(/C=C(\C#N)C(N)=O)cc(CSc2nc3ccccc3s2)c1O [tyrphostin-AG-825]
inactive: 1 nM 2.84% | 8.33 nM 1.12% | 100 nM 0.69% | 833.33 nM -0.02% | 10000 nM 0.99%

COc1ccc(Cc2cnc(N)nc2N)cc1OC [diaveridine]
inactive: 1 nM -0.02% | 8.33 nM 0.43% | 100 nM -0.86% | 833.33 nM 2.81% | 10000 nM 0.75%

N=C(N)NCCN1CCCCCCC1 [guanethidine]
inactive: 1 nM 1.98% | 8.33 nM 0.59% | 100 nM 4.01% | 833.33 nM 2.31% | 10000 nM 0.3%

C/C=C(/C)C(=O)O[C@H]1[C@H](OC(C)=O)[C@@]2(CO)C(CC1(C)C)C1=CCC3[C@@]4(C)CCC(O[C@@H]5O[C@H](C(=O)O)[C@@H](O[C@@H]6O[C@H](CO)[C@@H](O)[C@H](O)[C@H]6O)[C@H](O)[C@H]5O[C@@H]5O[C@H](CO)[C@@H](O)[C@H](O)[C@H]5O)[C@](C)(CO)C4CC[C@@]3(C)[C@]1(C)C[C@H]2O.C/C=C(\C)C(=O)O[C@H]1[C@H](OC(C)=O)[C@@]2(CO)C(CC1(C)C)C1=CCC3[C@@]4(C)CCC(O[C@@H]5O[C@H](C(=O)O)[C@@H](O[C@@H]6O[C@H](CO)[C@@H](O)[C@H](O)[C@H]6O)[C@H](O)[C@H]5O[C@@H]5O[C@H](CO)[C@@H](O)[C@H](O)[C@H]5O)[C@](C)(CO)C4CC[C@@]3(C)[C@]1(C)C[C@H]2O (stereo not given in full) [escin]
inactive: 1 nM -2.05% | 8.33 nM -1.77% | 100 nM -0.38% | 833.33 nM -4.84% | 10000 nM -27.8%

Source: the supplement of paper PMC13380429
